Source: the supplement of paper PMC10849652
The full data set covers some 7,900 targets. This sample favours those with a hit. About 0.6% of all pairs of compound and target were hits. Values without a mark were called inactive.

Experiments:
Assay in all cases: log2 fold change, soluble protein after heating vs DMSO (PISA); higher = thermal stabilisation; K562 cells, 10 uM, 30 min; active = over 0.2 and 3.5 SD of the protein, either way, in both replicates (recomputed)
[1] = compound: COC1=CC=C(C=C1)CN2C=CC3=C2C=C(C=C3)C(=O)NO
Summary of the method: (§1)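 K562 cells (2×10^6 cells/mL) were treated with 10 μM compound for 30 min, and aliquots were heated for 3 min over 48°C-58°C. Pooled aliquots were extracted in PBS with 0.5% NP-40 at 4°C, and the supernatant after 21,000xg for 90 min was measured by TMTpro 16plex LC-MS/MS with channel sums equalised. Reported thermal stability, relative to control samples and from duplicates, is a log2 fold change.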

[2] = compound: CON(C)C(=O)N1N=C(c2cc(F)ccc2F)S[C@@]1(CCCN)c1ccccc1 [filanesib]
Summary of the method: as §1

[3] = compound: CO[C@H]1C[C@@H]2CC[C@@H](C)[C@@](O)(O2)C(=O)C(=O)N2CCCC[C@H]2C(=O)O[C@H]([C@H](C)C[C@@H]2CC[C@H](n3cnnn3)[C@H](OC)C2)CC(=O)[C@H](C)/C=C(\C)[C@@H](O)[C@@H](OC)C(=O)[C@H](C)C[C@H](C)/C=C/C=C/C=C/1C [zotarolimus]
Summary of the method: as §1

[4] = compound: COc1cc(C(=O)O)ccc1NC(=O)[C@@H]1N[C@@H](CC(C)(C)C)[C@](C#N)(c2ccc(Cl)cc2F)[C@H]1c1cccc(Cl)c1F [idasanutlin]
Summary of the method: as §1

[5] = compound: COc1cc(Nc2ncc3c(n2)-c2ccc(Cl)cc2C(c2c(F)cccc2OC)=NC3)ccc1C(=O)O [alisertib]
Summary of the method: as §1

[6] = compound: COc1cc2nc(-c3cc(F)ccc3O)nc(N[C@@H]3CNC[C@H]3C(C)(C)O)c2cc1OC
Summary of the method: as §1

[7] = compound: COc1cc2ncnc(Nc3ccc(F)c(Cl)c3)c2cc1OCCCN1CCOCC1 [gefitinib]
Summary of the method: as §1

[8] = compound: COc1cccc2cc(-c3nc([C@H]4CC[C@H](C(=O)O)CC4)n4ncnc(N)c34)[nH]c12
Summary of the method: as §1

[9] = compound: CS(=O)(=O)CCNCc1ccc(-c2ccc3ncnc(Nc4ccc(OCc5cccc(F)c5)c(Cl)c4)c3c2)o1 [lapatinib]
Summary of the method: as §1

[10] = compound: CS(=O)(=O)N1CCN(Cc2cc3nc(-c4cccc5[nH]ncc45)nc(N4CCOCC4)c3s2)CC1 [pictilisib]
Summary of the method: as §1

Chain of UniProt Q8IVF4 (Q8IVF4 whole entry, looked up): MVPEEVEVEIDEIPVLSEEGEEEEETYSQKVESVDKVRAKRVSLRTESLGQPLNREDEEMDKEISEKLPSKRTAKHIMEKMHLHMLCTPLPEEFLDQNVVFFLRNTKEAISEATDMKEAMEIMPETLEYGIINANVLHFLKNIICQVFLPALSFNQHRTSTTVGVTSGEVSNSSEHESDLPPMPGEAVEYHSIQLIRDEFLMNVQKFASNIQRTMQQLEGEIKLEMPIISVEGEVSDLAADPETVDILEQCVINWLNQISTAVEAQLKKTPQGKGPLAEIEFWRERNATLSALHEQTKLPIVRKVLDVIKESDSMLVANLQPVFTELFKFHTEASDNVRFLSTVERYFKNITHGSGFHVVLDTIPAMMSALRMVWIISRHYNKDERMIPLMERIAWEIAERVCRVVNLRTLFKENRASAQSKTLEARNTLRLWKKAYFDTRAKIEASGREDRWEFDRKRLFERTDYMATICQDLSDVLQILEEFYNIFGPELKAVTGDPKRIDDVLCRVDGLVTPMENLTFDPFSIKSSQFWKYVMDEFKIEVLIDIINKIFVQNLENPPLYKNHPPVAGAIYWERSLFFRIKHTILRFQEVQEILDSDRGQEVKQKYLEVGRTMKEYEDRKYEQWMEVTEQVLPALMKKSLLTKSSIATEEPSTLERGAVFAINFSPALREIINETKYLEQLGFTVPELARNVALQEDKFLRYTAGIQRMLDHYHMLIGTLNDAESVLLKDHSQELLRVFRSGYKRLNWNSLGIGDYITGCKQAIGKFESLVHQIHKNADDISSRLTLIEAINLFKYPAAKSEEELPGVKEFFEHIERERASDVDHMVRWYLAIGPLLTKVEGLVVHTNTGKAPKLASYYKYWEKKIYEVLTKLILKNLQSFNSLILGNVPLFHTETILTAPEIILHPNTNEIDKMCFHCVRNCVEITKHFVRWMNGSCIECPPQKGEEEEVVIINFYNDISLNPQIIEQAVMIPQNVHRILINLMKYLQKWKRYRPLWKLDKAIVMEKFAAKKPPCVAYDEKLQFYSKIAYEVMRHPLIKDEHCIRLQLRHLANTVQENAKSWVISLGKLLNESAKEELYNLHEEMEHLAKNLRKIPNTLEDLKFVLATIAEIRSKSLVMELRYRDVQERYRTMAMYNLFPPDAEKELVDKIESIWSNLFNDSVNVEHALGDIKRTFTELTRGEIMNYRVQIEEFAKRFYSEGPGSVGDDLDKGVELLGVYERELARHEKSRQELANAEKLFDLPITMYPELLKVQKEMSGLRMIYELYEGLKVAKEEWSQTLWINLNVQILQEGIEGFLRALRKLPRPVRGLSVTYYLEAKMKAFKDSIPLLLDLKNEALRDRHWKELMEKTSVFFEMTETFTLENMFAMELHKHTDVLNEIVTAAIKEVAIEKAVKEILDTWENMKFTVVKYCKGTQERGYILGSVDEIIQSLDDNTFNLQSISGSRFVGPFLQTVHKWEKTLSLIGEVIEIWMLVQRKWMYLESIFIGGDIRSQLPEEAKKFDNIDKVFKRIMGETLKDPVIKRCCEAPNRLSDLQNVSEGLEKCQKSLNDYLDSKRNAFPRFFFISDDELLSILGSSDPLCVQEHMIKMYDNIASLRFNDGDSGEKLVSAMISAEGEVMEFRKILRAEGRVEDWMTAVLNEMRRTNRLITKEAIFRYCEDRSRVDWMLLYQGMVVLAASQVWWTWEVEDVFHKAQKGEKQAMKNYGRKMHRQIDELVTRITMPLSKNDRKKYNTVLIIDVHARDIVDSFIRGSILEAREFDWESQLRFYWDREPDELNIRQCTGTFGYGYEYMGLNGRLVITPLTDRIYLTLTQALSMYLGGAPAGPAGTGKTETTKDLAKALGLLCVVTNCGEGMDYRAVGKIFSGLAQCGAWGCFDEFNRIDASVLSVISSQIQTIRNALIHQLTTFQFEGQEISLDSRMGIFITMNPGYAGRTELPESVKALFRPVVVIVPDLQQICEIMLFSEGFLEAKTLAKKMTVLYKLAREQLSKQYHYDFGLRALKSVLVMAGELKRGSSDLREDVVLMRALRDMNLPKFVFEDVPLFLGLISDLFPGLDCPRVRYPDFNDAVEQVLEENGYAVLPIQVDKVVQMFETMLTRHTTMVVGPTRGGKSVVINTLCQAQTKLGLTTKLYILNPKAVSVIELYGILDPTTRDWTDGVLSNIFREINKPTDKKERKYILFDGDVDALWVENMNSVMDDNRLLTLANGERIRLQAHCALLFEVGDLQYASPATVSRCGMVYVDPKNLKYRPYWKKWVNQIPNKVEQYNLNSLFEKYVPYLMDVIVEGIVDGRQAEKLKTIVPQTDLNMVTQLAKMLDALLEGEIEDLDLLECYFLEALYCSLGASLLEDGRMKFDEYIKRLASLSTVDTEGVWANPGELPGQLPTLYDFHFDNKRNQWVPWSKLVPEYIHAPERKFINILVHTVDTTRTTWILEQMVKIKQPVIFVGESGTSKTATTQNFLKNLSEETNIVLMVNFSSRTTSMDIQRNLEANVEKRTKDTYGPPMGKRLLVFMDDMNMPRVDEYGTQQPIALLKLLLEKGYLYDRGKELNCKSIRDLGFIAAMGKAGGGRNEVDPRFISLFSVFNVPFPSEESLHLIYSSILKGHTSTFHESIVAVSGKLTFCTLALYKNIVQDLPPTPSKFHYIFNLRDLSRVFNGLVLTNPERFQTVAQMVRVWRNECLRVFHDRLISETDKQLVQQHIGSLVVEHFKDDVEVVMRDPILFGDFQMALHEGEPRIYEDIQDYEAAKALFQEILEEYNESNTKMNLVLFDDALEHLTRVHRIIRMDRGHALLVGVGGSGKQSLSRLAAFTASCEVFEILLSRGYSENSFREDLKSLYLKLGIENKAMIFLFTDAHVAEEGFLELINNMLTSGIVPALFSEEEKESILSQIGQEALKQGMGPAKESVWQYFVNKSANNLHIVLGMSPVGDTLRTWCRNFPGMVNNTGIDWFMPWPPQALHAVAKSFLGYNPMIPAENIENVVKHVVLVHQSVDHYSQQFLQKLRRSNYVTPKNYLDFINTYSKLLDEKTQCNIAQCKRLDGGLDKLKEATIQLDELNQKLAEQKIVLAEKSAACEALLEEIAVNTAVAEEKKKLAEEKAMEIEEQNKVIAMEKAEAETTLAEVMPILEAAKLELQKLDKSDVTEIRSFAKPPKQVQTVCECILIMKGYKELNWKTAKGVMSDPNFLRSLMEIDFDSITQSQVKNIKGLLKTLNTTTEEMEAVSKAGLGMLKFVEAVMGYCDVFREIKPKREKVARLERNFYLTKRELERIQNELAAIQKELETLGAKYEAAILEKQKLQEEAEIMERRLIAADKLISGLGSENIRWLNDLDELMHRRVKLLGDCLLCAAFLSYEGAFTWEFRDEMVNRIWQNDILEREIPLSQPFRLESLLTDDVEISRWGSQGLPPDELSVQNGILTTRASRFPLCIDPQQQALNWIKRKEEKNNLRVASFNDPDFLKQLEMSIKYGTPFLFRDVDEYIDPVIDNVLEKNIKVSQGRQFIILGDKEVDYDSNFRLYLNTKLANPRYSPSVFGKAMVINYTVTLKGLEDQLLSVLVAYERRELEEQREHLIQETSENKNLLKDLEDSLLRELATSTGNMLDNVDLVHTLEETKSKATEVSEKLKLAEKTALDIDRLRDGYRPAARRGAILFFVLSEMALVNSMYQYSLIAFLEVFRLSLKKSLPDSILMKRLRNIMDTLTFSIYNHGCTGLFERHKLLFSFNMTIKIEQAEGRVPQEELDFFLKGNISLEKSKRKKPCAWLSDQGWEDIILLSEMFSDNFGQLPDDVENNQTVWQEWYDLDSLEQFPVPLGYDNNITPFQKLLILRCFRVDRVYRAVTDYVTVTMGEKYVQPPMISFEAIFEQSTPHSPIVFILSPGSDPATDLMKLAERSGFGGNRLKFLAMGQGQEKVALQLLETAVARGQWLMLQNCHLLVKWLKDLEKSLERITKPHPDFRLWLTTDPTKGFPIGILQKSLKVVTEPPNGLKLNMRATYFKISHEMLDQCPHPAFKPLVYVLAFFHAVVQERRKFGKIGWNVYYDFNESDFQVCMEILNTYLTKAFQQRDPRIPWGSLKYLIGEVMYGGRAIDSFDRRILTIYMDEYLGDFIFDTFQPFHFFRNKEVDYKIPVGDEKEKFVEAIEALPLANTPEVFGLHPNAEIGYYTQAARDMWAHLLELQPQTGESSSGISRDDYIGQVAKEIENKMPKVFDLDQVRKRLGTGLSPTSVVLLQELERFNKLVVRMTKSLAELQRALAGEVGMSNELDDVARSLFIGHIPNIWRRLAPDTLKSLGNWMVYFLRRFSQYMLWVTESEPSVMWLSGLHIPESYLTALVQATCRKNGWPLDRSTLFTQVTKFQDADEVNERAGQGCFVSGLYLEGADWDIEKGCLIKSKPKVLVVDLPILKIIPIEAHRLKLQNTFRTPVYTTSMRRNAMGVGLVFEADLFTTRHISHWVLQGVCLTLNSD
Chain of UniProt Q9BQI3 (Q9BQI3 whole entry, looked up): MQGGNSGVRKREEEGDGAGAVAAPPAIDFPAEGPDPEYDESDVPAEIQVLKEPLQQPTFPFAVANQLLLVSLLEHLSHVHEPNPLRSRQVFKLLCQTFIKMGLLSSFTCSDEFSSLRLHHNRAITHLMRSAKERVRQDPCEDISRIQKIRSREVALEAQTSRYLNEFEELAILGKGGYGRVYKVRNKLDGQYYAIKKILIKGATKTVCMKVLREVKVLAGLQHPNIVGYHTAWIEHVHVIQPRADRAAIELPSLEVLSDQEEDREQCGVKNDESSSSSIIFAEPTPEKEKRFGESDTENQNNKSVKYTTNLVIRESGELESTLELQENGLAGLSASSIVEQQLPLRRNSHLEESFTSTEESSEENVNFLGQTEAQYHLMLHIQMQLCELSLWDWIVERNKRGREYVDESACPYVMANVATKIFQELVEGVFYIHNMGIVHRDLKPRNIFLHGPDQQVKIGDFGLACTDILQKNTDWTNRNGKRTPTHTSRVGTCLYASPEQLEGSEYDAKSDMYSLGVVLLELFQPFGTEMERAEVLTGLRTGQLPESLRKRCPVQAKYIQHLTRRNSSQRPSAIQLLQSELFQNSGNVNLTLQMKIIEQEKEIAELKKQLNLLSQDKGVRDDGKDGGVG

Target	log2 fold change [1]	log2 fold change [2]	log2 fold change [3]	log2 fold change [4]	log2 fold change [5]	log2 fold change [6]	log2 fold change [7]	log2 fold change [8]	log2 fold change [9]	log2 fold change [10]
DYNC1I2 isoform 5 (UniProt Q13409)	0.012	0.003	0.025	0.025	-0.051	0	-0.003	0.004	0.021	0.035
CTSV (UniProt O60911)	-0.006	-0.112	-0.011	-0.036	-0.042	-0.002	0.056	0.141	-0.064	0.135
EEF1D isoform 2 (UniProt P29692)	-0.038	0.034	0.036	-0.042	-0.016	0.028	0.028	-0.011	0.022	-0.01
DCP2 (UniProt Q8IU60)	-0.085	0.121	-0.037	0.167		0.075			-0.042	
DYRK1A isoform 2 (UniProt Q13627)	-0.061	0.01	0.023	0	-0.03	0.004	0.007	0.036	-0.034	0.017
DLD (UniProt P09622)	-0.003	-0.106	-0.032	0.004	-0.024	-0.056	-0.096	0.036	-0.015	0.067
DNAH10 (UniProt Q8IVF4)	0.574 (active)	-0.187	-0.046		-0.042		-0.04	0.007		0.052
ELAC1 (UniProt Q9H777)	0.022	0.083	-0.06	0.122		0.06	0.112		-0.009	0.049
EOGT (UniProt Q5NDL2)	-0.026	0.053	0.013	0.036	0.028	0.056	0.008	-0.021	0.068	0.007
EIF2AK1 (UniProt Q9BQI3)	-0.047	0.014	-0.057	-0.035	0.032	0.01		-0.089	0.025	-0.147
DCUN1D1 (UniProt Q96GG9)	0.065	-0.003	0.015	-0.062	0.008	-0.021	0.004	0.031	0.019	0.015
FAM193B (UniProt Q96PV7)	-0.179	0.379	-0.077	0.311		0.112			-0.066	
DNAH5 (UniProt Q8TE73)	-0.147	-0.061	0.024		0.011	-0.042	0.046	0.058	-0.484 (active)	-0.001
FAM114A2 (UniProt Q9NRY5)	0	-0.131	-0.01	-0.036	-0.038	-0.093	0.002	0.035	-0.009	-0.02
DHPS (UniProt P49366)	0.268 (active)	-0.024	-0.001	0.03	-0.033	-0.047	-0.018	0.063	0.05	0.024
DYNC1I2 isoform 2 (UniProt Q13409)	0.093	0.203	-0.085	0.201	0.066	0.06		0.051	-0.002	
EDC4 (UniProt Q6P2E9)	0.018	0.106	0.001	0.044	-0.028	0.062	-0.004	0	0.007	0.006
DHRS13 (UniProt Q6UX07)	-0.096	0.298	0.271	0.057	-0.011		0.081	-0.002		0.026
EXOSC10 (UniProt Q01780)	0.593	0.136	0.115	0.01	-0.002	0.387		0.1	-0.221	0.227
EXOC6 (UniProt Q8TAG9)	-0.021	0.017	0.151	-0.058	-0.013	0.119	-0.037	-0.101	-0.052	-0.003
DHRS7B (UniProt Q6IAN0)	0.012	0.03	-0.058	-0.03	0.012	0.335 (active)	0.056	-0.025	0.109	-0.143
DHRS3 (UniProt O75911)	0.13	-0.009	-0.056	-0.107	0.008	0.031	0.067	0.021	0.065	0.019
DNM2 isoform 4 (UniProt P50570)	0.455	0.021	0.273		0.316		-0.013	-0.272		-0.123
FAM118B (UniProt Q9BPY3)	0.028	-0.196	0.011	-0.034	-0.049	0.017	0.031	0.129	0.018	0.099
DTWD1 (UniProt Q8N5C7)	-0.227	-0.081	0.031	-0.115	-0.057	0.078	0.069	0.031	0.044	0.124
CWF19L2 (UniProt Q2TBE0)	0.003	0.225	-0.025	0.124		0.062			-0.08	-0.309
EDC3 (UniProt Q96F86)	0.02	0.112	-0.156	0.065	0.02	0.046	-0.013	-0.337	-0.019	-0.187
DAXX (UniProt Q9UER7)	0.248	0.008	0.055	-0.067		0.283	-0.125		-0.05	0.247
DAG1 (UniProt Q14118)	0.005	0.054	-0.045	-0.047	-0.075	0.105	0.032	0.082	-0.015	0.115
